This is an account of results in PubChem BioAssay (NCATS).

Several values for one entry are separate records, joined by “and”; a condition that tells them apart may be missing. Equal entries are not always repeated. Results filed as inconclusive are left out. Where a structure was tested more than once in an assay, its records may differ in their call. Activity calls are given as the source filed them. Unless noted, the call rests on the fitted dose curve; in most records, active means well fitted cell-killing curve with a large enough effect; inconclusive means small, poorly fitted or top-dose-only effect; inactive means flat fitted curve, though single readings scatter.

The nature of test [1]: Cell Viability - LYMP2-017 (AID 972).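 Further: series mostly up to about 92 µM; cells exposed to compound for 24 hours at 37 °C; on the % scale 0 is the no-effect control and ±100 the full control effect; nearly all actives have a fitted effect of over 55% in size.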 The essentials: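 Steps: plate 2500 lymphoblastoid cells per well; incubate 5 hr at 37 C; add compound across a concentration series and incubate 24 hr at 37 C; add CellTiter-Glo and read luminescence after 30 min at room temperature; fit Hill curves for AC50.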
Test [2] is described as follows: Cell Viability - LYMP2-019 (AID 973).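 Further: cells exposed to compound for 24 h at 37 °C; 0% = DMSO alone and full effect = 92 µM tetraoctylammonium bromide; nearly all actives have a fitted effect of over 55% in size.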 The essentials: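 Cells plated at 2500/well and allowed 5 hr at 37 C before compound addition. After 24 hr incubation, CellTiter-Glo reagent was added, plates sat 30 min at room temperature, and luminescence was recorded.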
Test [3] in a line: Cell Viability - LYMP2-021 (AID 974).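 Further: compound exposure lasts 24 hours at 37 °C; on the % scale 0 is the no-effect control and ±100 the full control effect; nearly all actives have a fitted effect of over 55% in size.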 In a few lines:
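Concentration-response cytotoxicity in a human lymphoblastoid line: 24 hr treatment at 37 C in complete culture medium, tetraoctylammonium bromide as positive control, luminescent ATP quantitation as viability measure.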

Test [4] in a line: Cell Viability - LYMP2-023 (AID 975).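 Further: cellular ATP measured by luciferase luminescence as viability proxy; series mostly up to about 92 µM; cells exposed to compound for 24 hours at 37 °C; plate controls were DMSO only for no effect and 92 µM tetraoctylammonium bromide control for full effect; nearly all actives have a fitted effect of over 55% in size.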 In a few lines: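 Concentration-dependent drop in intracellular ATP measures acute cytotoxicity in a human lymphoblastoid line treated for 24 hours in complete culture medium. AC50 values are taken from Hill-equation fits of qHTS data.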
Test [5] in a line: Cell Viability - LYMP2-025 (AID 976).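 Further: series mostly up to about 92 µM; cells exposed to compound for 24 h at 37 °C; plate controls were DMSO only for no effect and tetraoctylammonium bromide control for full effect.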 The essentials:
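In qHTS format, LYMP2-025 lymphoblastoid cells in complete culture medium received compound for 24 hr; ATP-based CellTiter-Glo signal gave viability, with AC50 derived by Hill equation.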

Test [6] is described as follows: Cell Viability - LYMP2-002 (AID 977).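 Further: series mostly up to about 92 µM; compound exposure lasted 24 h at 37 °C; plate controls were DMSO only for no effect and 92 µM tetraoctylammonium bromide for full effect.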 In a few lines: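 Cytotoxicity is scored as concentration-dependent loss of cellular ATP in a human lymphoblastoid line after 24 hr compound treatment at 37 C. AC50 is obtained by modelling concentration-response data with the Hill equation.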
Test [7] can be described thus: Cell Viability - LYMP2-006 (AID 978).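 Further: series mostly up to about 92 µM; cells exposed to compound for 24 hours; on the % scale 0 is the no-effect control and ±100 the full control effect; nearly all actives have a fitted effect of over 60% in size.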 In a few lines: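 Concentration-dependent loss of intracellular ATP in a human lymphoblastoid line after 24 hr treatment at 37 C was measured by CellTiter-Glo luminescence, with AC50 values obtained from standard Hill-equation modelling.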
Test [8] in a line: Cell Viability - LYMP2-007 (AID 979).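 Further: cells exposed to compound for 24 h before reading; 0% = DMSO only and the negative end = 92 µM tetraoctylammonium bromide; nearly all actives have a fitted effect of over 60% in size.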 In a few lines:
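Acute toxicity is scored as a concentration-dependent fall in intracellular ATP in human lymphoblastoid cells treated 24 hr at 37 C, measured by luciferase luminescence; Hill-equation modelling yields AC50.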

Test [9] is described as follows: Cell Viability - LYMP2-008 (AID 980).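 Further: cells exposed to compound for 24 h at 37 °C; on the % scale 0 is the no-effect control and ±100 the full control effect; nearly all actives have a fitted effect of over 60% in size.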 In a few lines:
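Acute cytotoxicity is scored as concentration-dependent loss of cellular ATP in a human lymphoblastoid line after 24 hr treatment at 37 C. ATP is quantified by luciferase luminescence.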

Test [10] is described as follows: Cell Viability - LYMP2-010 (AID 981). The essentials: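 Acute toxicity is scored as a concentration-dependent loss of cellular ATP in human lymphoblastoid cells after 24 hr compound exposure in complete medium. Tetraoctylammonium bromide is the positive control.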
A short description of test [11]: Cell Viability - LYMP2-012 (AID 982).
Test [12] is described as follows: Cell Viability - LYMP2-014 (AID 983).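 Further: series mostly up to about 92 µM; cells exposed to compound for 24 h at 37 °C; plate controls were DMSO only for no effect and 92 µM tetraoctylammonium bromide for full effect; nearly all actives have a fitted effect of over 50% in size.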 The essentials: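 Decrease in intracellular ATP after 24 hr treatment at 37 C, measured by luciferase luminescence, indicated cytotoxicity. Concentration-response data were fitted with the standard Hill equation to give AC50.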
Test [13] is described as follows: Cell Viability - LYMP2-016 (AID 984). In a few lines: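 Acute toxicity in a Coriell human lymphoblastoid line is scored as loss of intracellular ATP over 24 h of treatment in complete medium. CellTiter-Glo signal is fitted across concentrations with the Hill equation to give AC50.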
Test [14] in a line: Cell Viability - LYMP2-018 (AID 985).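 Further: compound exposure lasted 24 hr at 37 °C; plate controls were DMSO only for no effect and tetraoctylammonium bromide at 92 µM for full effect; nearly all actives have a fitted effect of over 50% in size.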 In a few lines:
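Acute cytotoxicity is scored as a concentration-dependent drop in intracellular ATP after 24 hr exposure of the lymphoblastoid line in complete culture medium, measured by luciferase luminescence. Potency is expressed as AC50 from Hill modelling.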

Test [15] in a line: Cell Viability - LYMP2-020 (AID 986). In a few lines:
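Acute cytotoxicity in a human lymphoblastoid line is scored as a concentration-dependent fall in cellular ATP after 24 hr at 37 C in complete medium. The positive control is tetraoctylammonium bromide, and potency is given as Hill-fit AC50.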

A short description of test [16]: Cell Viability - LYMP2-022 (AID 987). In a few lines: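 Acute toxicity in a human lymphoblastoid line is scored as decreased intracellular ATP after 24 hr compound treatment at 37 C. ATP is measured by CellTiter-Glo luminescence; curves are fitted with the Hill equation to give AC50.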
Test [17] can be described thus: Cell Viability - LYMP2-024 (AID 988).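 Further: plate controls were DMSO only for no effect and 92 µM tetraoctylammonium bromide for full effect; nearly all actives have a fitted effect of over 60% in size.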 In a few lines: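 Acute toxicity is measured as concentration-dependent loss of intracellular ATP in a human lymphoblastoid line treated 24 hours at 37 C. Luciferase luminescence quantifies ATP; AC50 values come from standard Hill-equation modelling.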
The nature of test [18]: Cell Viability - LYMP2-026 (AID 989).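 Further: cells exposed to compound for 24 h at 37 °C; on the % scale 0 is the no-effect control and ±100 the full control effect; nearly all actives have a fitted effect of over 50% in size.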 The essentials:
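Concentration-dependent loss of intracellular ATP in human lymphoblastoid cells after 24 hr at 37 C, quantified by luciferase luminescence. AC50 derived from standard Hill equation.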

Test [19] in a line: Cell Viability - LYMP1-002 - Assay at 24 hr (AID 993). Further: on the % scale 0 is the no-effect control and ±100 the full control effect. The essentials: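 qHTS, LYMP1-002 lymphoblastoid, 24 h cpd, 37 C, CellTiter-Glo ATP luminescence; AC50 via Hill eq.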
A short description of test [20]: Cell Viability - LYMP1-002 - Assay at 40 hr (AID 994). In a few lines:
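Viability in the human lymphoblastoid line was measured as intracellular ATP via CellTiter-Glo after 40 hr compound exposure. Tetraoctylammonium bromide served as positive control.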

In test [21] the target is Bile acid receptor (Homo sapiens) (UniProt Q96RI1). In words: qHTS assay for small molecule antagonists of farnesoid X receptor signaling (AID 588526; calls by dose curve; further: potency means the concentration at half of the fitted maximal effect). The essentials:
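Beta-lactamase reporter antagonist mode: HEK293T FXR-UAS-bla cells, titrated compound, CDCA stimulation, 16 h 37 C, CCF4 dye 2 h RT. Data normalized to CDCA 50 uM and DMSO; Hill-fit IC50.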

Test [22] has as its target Glucocorticoid receptor (Homo sapiens) (UniProt P04150). In words: qHTS assay for small molecule agonists of glucocorticoid receptor signaling (AID 588532; active means well fitted curve in the direction sought with a large enough effect in the signal ratio, with a control signal flat; the % refers to the signal ratio;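 further: 100% = dexamethasone at 0.1 µM and 0% = DMSO only wells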). As to conditions: HeLa MMTV-bla, beta-lactamase ratio, agonist, 18 h; stronger effect = higher value; percent of dexamethasone control, DMSO zero. In a few lines: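 Quantitative HTS using CellSensor MMTV-bla HeLa cells in charcoal/dextran-treated serum; compounds tested up to 92 uM. After 18 h at 37 C, CCF4 dye reported reporter induction.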
(In general: qHTS replaces the single test concentration by a dilution series.)

Test [23] shares this target. Description: qHTS assay for small molecule antagonists of glucocorticoid receptor signaling (AID 588533; active means well fitted inhibition curve with a large enough effect in the signal ratio, with a control signal flat, not every such curve was filed as active; the % refers to the signal ratio;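 further: cells stimulated with 2 nM dexamethasone as agonist; potency means the concentration at half of the fitted maximal effect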). In a few lines: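 Antagonist-mode qHTS: compound titrations added to GRE-bla HeLa cells, then dexamethasone 2 nM final; 18 h, 37 C. CCF4 FRET fluorescence normalized to dexamethasone and DMSO; IC50 from Hill fit.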

Chain of Glucocorticoid receptor (Homo sapiens) (P04150 whole entry, looked up): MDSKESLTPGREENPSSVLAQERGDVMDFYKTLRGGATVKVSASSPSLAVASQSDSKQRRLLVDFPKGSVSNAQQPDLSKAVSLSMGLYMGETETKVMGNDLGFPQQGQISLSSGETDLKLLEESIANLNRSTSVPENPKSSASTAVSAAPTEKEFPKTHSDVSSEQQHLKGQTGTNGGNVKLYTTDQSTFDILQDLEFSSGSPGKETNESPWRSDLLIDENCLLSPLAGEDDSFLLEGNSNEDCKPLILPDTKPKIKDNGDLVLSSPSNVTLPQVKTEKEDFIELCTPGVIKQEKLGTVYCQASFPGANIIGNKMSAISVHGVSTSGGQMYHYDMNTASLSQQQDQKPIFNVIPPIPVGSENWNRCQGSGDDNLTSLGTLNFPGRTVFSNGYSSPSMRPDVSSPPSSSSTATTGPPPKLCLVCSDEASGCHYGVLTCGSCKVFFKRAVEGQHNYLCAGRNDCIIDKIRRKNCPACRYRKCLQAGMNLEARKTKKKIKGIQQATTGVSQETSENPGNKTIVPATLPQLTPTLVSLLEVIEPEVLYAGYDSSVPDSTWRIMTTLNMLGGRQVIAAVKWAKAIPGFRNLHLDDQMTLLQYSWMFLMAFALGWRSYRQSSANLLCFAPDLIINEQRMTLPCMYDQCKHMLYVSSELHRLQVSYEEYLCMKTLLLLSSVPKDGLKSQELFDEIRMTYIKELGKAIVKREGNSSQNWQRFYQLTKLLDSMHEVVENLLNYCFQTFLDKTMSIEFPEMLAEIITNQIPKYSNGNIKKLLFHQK
Chain of Bile acid receptor (Homo sapiens) (Q96RI1 whole entry, looked up): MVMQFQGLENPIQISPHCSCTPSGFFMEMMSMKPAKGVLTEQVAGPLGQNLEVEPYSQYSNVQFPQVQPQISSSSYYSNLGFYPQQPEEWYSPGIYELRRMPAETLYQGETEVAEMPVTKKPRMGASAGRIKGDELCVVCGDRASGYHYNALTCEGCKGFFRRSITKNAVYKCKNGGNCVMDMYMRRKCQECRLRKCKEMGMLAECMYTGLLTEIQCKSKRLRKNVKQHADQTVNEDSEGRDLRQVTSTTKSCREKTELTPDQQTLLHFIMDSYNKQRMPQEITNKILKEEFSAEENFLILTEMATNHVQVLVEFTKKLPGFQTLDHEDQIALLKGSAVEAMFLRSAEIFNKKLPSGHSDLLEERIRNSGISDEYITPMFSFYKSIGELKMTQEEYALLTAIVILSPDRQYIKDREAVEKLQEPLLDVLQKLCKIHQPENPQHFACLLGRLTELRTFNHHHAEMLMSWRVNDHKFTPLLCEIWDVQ

As to `CC(C)(c1cc(Br)c(O)c(Br)c1)c1cc(Br)c(O)c(Br)c1`, the result in [1], in [2], in test [3], in [4], in test [5] and in test [6] was inactive. Also, the compound was classed as inactive in test [7], in [8], in test [9], in [10], in test [11] and in [12]. Further, the outcome in test [13], in [14], in test [15], in test [16], in test [17] and in test [18] was inactive. In addition, the result in test [19] and in [20] was inactive. Besides, the Potency in [21] was 28.2 µM (active) and inactive; in test [23], 44.7 µM (active). In addition, the activation in test [22] was -10.8% (inactive) and 25.4% (inactive) and -11.2% (inactive).
